Results from PubChem BioAssay.
Results filed as inconclusive are left out. Activity calls are given as the source filed them.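 How the source made its calls, unless noted: active means inhibition over a set limit, the all-compound mean plus 3 SD, in both replicate runs; inconclusive means over that limit in just one replicate run; inactive means at or under that limit in both runs.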

Assays:
[1] = Her2 expression decrease, cell viability multiplex – SKBR3 breast tumor cells, AlphaScreen, ATP viability, primary screen (AID 461;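 active means Her2 level under about 52% in both replicate screens, with viability over 70% of control, limit read from the data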;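 on Her2 level: lower value means less Her2 protein in the cells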;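 on viability: percent of carrier control wells set as 100% viability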); conditions: SKBR3 Her2 protein level, 18-24 h, measured here: SKBR3 viability, ATP luminescence, at 10 µM
[2] = target: Receptor tyrosine-protein kinase erbB-2 (Homo sapiens) (UniProt P04626); experiment: as above; conditions: 18-24 h, at 10 µM, stronger effect = lower value
Chain of Receptor tyrosine-protein kinase erbB-2 (Homo sapiens) (P04626 whole entry, looked up): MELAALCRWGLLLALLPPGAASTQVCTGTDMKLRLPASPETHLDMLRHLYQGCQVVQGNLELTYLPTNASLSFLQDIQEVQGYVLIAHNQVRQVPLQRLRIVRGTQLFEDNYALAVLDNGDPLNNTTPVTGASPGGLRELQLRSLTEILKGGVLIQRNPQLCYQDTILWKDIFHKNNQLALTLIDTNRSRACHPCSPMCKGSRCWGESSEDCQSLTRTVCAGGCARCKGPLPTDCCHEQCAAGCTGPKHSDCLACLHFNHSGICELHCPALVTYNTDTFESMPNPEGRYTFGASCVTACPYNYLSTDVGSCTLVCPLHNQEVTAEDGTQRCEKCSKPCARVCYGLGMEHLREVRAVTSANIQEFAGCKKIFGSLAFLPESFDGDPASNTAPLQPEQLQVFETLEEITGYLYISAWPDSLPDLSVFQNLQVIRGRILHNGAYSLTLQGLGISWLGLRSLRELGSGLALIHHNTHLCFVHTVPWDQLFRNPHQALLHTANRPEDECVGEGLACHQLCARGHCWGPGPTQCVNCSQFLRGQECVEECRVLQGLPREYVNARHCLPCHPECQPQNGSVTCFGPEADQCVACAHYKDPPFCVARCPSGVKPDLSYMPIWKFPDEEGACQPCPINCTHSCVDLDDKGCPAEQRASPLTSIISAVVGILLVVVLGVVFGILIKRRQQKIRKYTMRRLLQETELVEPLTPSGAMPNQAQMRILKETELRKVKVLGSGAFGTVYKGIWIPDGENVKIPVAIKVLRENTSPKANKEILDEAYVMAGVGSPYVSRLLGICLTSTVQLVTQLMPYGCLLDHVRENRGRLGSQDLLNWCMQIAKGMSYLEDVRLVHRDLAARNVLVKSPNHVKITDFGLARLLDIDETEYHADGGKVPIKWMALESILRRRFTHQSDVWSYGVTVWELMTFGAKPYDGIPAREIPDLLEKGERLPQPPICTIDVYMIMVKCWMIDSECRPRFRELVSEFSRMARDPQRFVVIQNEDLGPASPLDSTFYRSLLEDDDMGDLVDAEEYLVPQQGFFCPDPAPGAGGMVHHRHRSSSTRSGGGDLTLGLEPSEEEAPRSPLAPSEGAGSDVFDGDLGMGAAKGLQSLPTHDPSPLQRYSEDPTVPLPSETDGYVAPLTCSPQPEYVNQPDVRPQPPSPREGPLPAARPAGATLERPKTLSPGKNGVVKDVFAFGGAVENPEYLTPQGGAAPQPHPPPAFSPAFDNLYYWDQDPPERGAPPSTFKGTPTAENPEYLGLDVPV

[3] = reduced viability of SK-BR-3 breast cancer cells – cell-based, 24 h, human, pilot screen (AID 572;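 active means viability at or below 10% of carrier control in both of two separate runs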;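 further: compound exposure lasted between 18 and 24 h rather than exactly 24 h; 100% = carrier-treated control wells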); conditions: SK-BR-3 viability, CellTiter-Glo luminescence, at 10 µM, stronger effect = lower value
[4] = HUVEC growth inhibition – cell-based, human, primary screen (AID 575;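 active means viability at or below 30% in both replicate assays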;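 further: 100% = median of untreated cell wells with 0.1% DMSO on each plate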); conditions: HUVEC proliferation, CellTiter-Glo luminescence, 72 h; at 10 µM; stronger effect = lower value
[5] = H69AR cell proliferation blockers – human, duplicate replicates, primary screen (AID 580;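 active means viability at or under a set limit in both replicates, limit being median viability minus 3 SD, cut at about 48% in these data, passing the limit was not always enough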;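 further: 100% = mean luminescence of untreated wells and 0% = no signal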); conditions: H69AR lung tumor cells viability, ATP luminescence, 72 h; at 10 µM; stronger effect = lower value
[6] = MRP1 drug-resistance reversers in H69AR cells – cell-based, doxorubicin co-treatment, pilot screen (AID 601;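 active means viability loss from added drug above about 55%, and viability with drug at most 40%, in both replicates, limit read from the data, passing the limit was not always enough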); conditions: CellTiter-Glo, 72 h, at 10 µM; for differential viability (reversal): stronger effect = higher value
[7] = yeast transport mutant growth inhibition pilot in 384-well plates, post-Golgi transport modulator project (AID 636; in the data active means inhibition above about 31%); conditions: absorbance 615 nm, about 18 h, stronger effect = higher value
[8] = growth suppression of yeast trafficking mutant, preliminary HTS, modulators of trafficking downstream of Golgi apparatus project, 1536-format plate, OD 615 nm (AID 637; in the data active means inhibition above about 30%); conditions: yeast transport mutant growth, absorbance 615 nm, 18 h; stronger effect = higher value
[9] = S. cerevisiae growth inhibition in permissive medium (OD615), pilot counter-assay for S. cerevisiae lifespan shortening project, permissive growth control (AID 705;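 active means growth inhibition above 25% in both replicates, a cutoff set 3 SD above the mean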); conditions: OD615, 24 h, at 10 µM, stronger effect = higher value
[10] = S. cerevisiae growth inhibition in restrictive medium, OD615, pilot screen, restrictive growth control, yeast lifespan reduction project (AID 706;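 active means growth inhibition above a set limit, 3 SD over mean compound inhibition, in both replicates, cut at about 43% in these data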;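 further: modified DeaD lifespan yeast strain shifted to restrictive glucose medium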); conditions: OD615, 48 h, at 10 µM, stronger effect = higher value
[11] = doxorubicin toxicity protection in MRP-1 cells – H69AR cells, CellTiter-Glo, duplicate, MRP-1 activator project, pilot screen (AID 807;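 active means viability increase at or above a cutoff of the median across tested compounds plus 3 SD, cut at about 8.5% in these data, passing the limit was not always enough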;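 further: compound pretreatment 18-22 h then 72 h combined with doxorubicin; 0% = doxorubicin alone and 100% = vehicle without doxorubicin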); conditions: H69AR viability with doxorubicin, CellTiter-Glo luminescence; at 10 µM; stronger effect = higher value
[12] = viability of HCT116 without oncogenic beta-catenin – human colon tumor cells, pilot screen (AID 823;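 active means cell viability at or below a set limit in both duplicate runs, the limit being the all-compound median minus 4 SD, cut at about 23% in these data, passing the limit was not always enough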;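 further: 0% = wells killed by 20 µM Hyamine and 100% = untreated DMSO cell wells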); conditions: HCT116 beta-catenin knockout viability, CellTiter-Glo, 60 h; at 10 µM; stronger effect = lower value
[13] = viability of PTEN-null HCT116 cells – cell-based, HCT116 clonal line, CellTiter-Glo, pilot screen (AID 824;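 active means viability at or below 27.92% in each of two runs, the all-compound median minus 4 SD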;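 further: 0% = 20 µM Hyamine control and 100% = vehicle cell control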); conditions: HCT116 PTEN-deleted viability, 60 h, at 10 µM, stronger effect = lower value
[14] = RAM pathway blockade in budding yeast – dse1pr::URA3 reporter, 5-FOA selection, pilot screen (AID 869);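 further: 0% = DMSO wells with no growth and 100% = 10 µM 1-NA-PP1 with full growth; RAM network block rescues cells from 5-FOA so hits raise OD615 growth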; conditions: S. cerevisiae dse1pr::URA3 5-FOA growth, OD615, 2 d; at 10 µM; stronger effect = higher value; strain carries analog-sensitive mutant Cbk1 kinase
[15] = RAM signaling pathway blockade in yeast – S. cerevisiae, Pdr1DBD-CYC8 efflux-inhibited sensitized strain, primary screen (AID 1298;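 active means RAM network inhibition above 8.4% in each of two replicates, 3 SD over the compound average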;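 further: 0% = DMSO untreated cells without growth and 100% = 10 µM 1-NA-PP1 full growth; higher means more yeast growth rescued from 5-FOA killing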); conditions: S. cerevisiae cbk1-as DSE1-URA3 strain, 5-FOA growth OD615, 2 d; at 50 µM; stronger effect = higher value
[16] = H69AR cells + 2 uM doxorubicin, measured here: viability with 2 uM doxorubicin, stronger effect = lower value
[17] = H69AR cells, compound alone cytotoxicity

Cc1cccc(-n2ncc3c(NCCCn4ccnc4)ncnc32)c1
88.6%: viability [6, 17]
84.9%: viability [6, 16]
91.5%: viability [1]
inactive: Her2 level [2] 93.5% | viability [3] 91.5% | viability [4] 111% | viability [5] 88.6% | differential viability (reversal) ([6]; H69AR cells + 2 uM doxorubicin) 3.66% | inhibition [7] 2.13% | inhibition [8] -3.67% | growth inhibition [9] -2.31% | growth inhibition [10] -0.87% | viability increase [11] -0.65% | viability [12] 92.9% | viability [13] 99.5% | inhibition [14] 1.1% | RAM network inhibition [15] -0.32%

Cc1ccc2oc(=O)c3cnn(CC(=O)NCCC(C)C)c3c2c1
84.5%: viability [1]
inactive: Her2 level [2] 102% | viability [3] 84.5% | viability [4] 95.2% | viability [5] 88.1% | differential viability (reversal) ([6]; H69AR cells + 2 uM doxorubicin) 15.4% | inhibition [7] -0.26% | inhibition [8] -1.67% | growth inhibition [9] 2.22% | growth inhibition [10] -6.28% | viability increase [11] -1.72% | viability [12] 105% | viability [13] 100% | inhibition [14] 1.22% | RAM network inhibition [15] 6.67%
88.1%: viability [6, 17]
72.6%: viability [6, 16]

Cc1cc(C)cc(N(CC(=O)Nc2cccc(C)n2)S(=O)(=O)c2c(C)noc2C)c1
inactive: Her2 level [2] 97% | viability [3] 88.5% | viability [4] 92.3% | viability [5] 85.6% | differential viability (reversal) ([6]; H69AR cells + 2 uM doxorubicin) 11.8% | inhibition [7] -0.64% | inhibition [8] -2% | growth inhibition [9] -12.3% | growth inhibition [10] -11.5% | viability increase [11] -4.06% | viability [12] 73.4% | viability [13] 71.9% | inhibition [14] 0.94% | RAM network inhibition [15] 5.69%
73.8%: viability [6, 16]
88.5%: viability [1]
85.6%: viability [6, 17]

O=C(Oc1ccc2ccc(OC(=O)N3CCOCC3)cc2c1)N1CCOCC1
84%: viability [6, 17]
89.5%: viability [6, 16]
inactive: Her2 level [2] 96% | viability [3] 96.5% | viability [4] 108% | viability [5] 84% | differential viability (reversal) ([6]; H69AR cells + 2 uM doxorubicin) -5.42% | inhibition [7] -0.13% | inhibition [8] -2.5% | growth inhibition [9] -14.7% | growth inhibition [10] -15.1% | viability increase [11] 1.51% | viability [12] 92.2% | viability [13] 87.7% | inhibition [14] 1.12% | RAM network inhibition [15] 4.57%
96.5%: viability [1]

CCSc1nc2c(c(=O)[nH]1)C(c1cccnc1)C(C(=O)OC(C)C)=C(C)N2 (stereo not given)
inactive: Her2 level [2] 83.5% | viability [3] 95.5% | viability [4] 90.9% | viability [5] 97.4% | differential viability (reversal) ([6]; H69AR cells + 2 uM doxorubicin) 15.6% | inhibition [7] -4.19% | inhibition [8] -0.33% | growth inhibition [9] -18.5% | growth inhibition [10] -8.67% | viability increase [11] -3.07% | viability [12] 92.3% | viability [13] 92.5% | inhibition [14] 0.98% | RAM network inhibition [15] 0.72%
81.8%: viability [6, 16]
95.5%: viability [1]
97.4%: viability [6, 17]

O=c1c2ccccc2nc(SCc2nc(-c3ccccc3)no2)n1-c1ccc(F)cc1
95.5%: viability [6, 16]
89.7%: viability [6, 17]
90.5%: viability [1]
inactive: Her2 level [2] 98% | viability [3] 90.5% | viability [4] 79.7% | viability [5] 89.7% | differential viability (reversal) ([6]; H69AR cells + 2 uM doxorubicin) -5.78% | inhibition [7] -5.73% | inhibition [8] 2.17% | growth inhibition [9] 2.33% | growth inhibition [10] -3.72% | viability increase [11] -1.52% | viability [12] 72.2% | viability [13] 68.6% | inhibition [14] 1.77% | RAM network inhibition [15] 8.86%

CC(=O)N1CCc2c(sc(NC(=O)c3ccc(S(=O)(=O)N(C)C)cc3)c2C#N)C1
87.5%: viability [6, 17]
inactive: Her2 level [2] 105% | viability [3] 83.5% | viability [4] 73.3% | viability [5] 87.5% | differential viability (reversal) ([6]; H69AR cells + 2 uM doxorubicin) 5.97% | inhibition [7] -2.27% | inhibition [8] -5.41% | growth inhibition [9] -4.59% | growth inhibition [10] 4.39% | viability increase [11] -3.73% | viability [12] 104% | viability [13] 94.3% | inhibition [14] 0.115% | RAM network inhibition [15] 1.67%
83.5%: viability [1]
81.5%: viability [6, 16]

CN(C)CCCNC(=O)CCC1CCCCC1
84.9%: viability [6, 16]
inactive: Her2 level [2] 78% | viability [3] 93% | viability [4] 101% | viability [5] 94% | differential viability (reversal) ([6]; H69AR cells + 2 uM doxorubicin) 9.09% | inhibition [7] -7.16% | inhibition [8] 1.17% | growth inhibition [9] -1.1% | growth inhibition [10] -3.73% | viability increase [11] 0.26% | viability [12] 99.5% | viability [13] 107% | inhibition [14] 0.2% | RAM network inhibition [15] 6.01%
94%: viability [6, 17]
93%: viability [1]

COc1ccc(OC)c(C(C)NC=O)c1 (stereo not given)
99.5%: viability [6, 17]
89%: viability [1]
inactive: Her2 level [2] 90.5% | viability [3] 89% | viability [4] 102% | viability [5] 99.5% | differential viability (reversal) ([6]; H69AR cells + 2 uM doxorubicin) 0.26% | inhibition [7] -6.89% | inhibition [8] -2.3% | growth inhibition [9] -9.25% | growth inhibition [10] -7.95% | viability increase [11] -0.64% | viability [12] 95.2% | viability [13] 105% | inhibition [14] 1.43% | RAM network inhibition [15] -0.21%
99.2%: viability [6, 16]

Cc1ccc2cc(CCNC(=O)C(C)C)c(=O)[nH]c2c1C
99%: viability [6, 17]
87.5%: viability [1]
inactive: Her2 level [2] 102% | viability [3] 87.5% | viability [4] 99.4% | viability [5] 99% | differential viability (reversal) ([6]; H69AR cells + 2 uM doxorubicin) 6.72% | inhibition [7] -4.8% | inhibition [8] -1% | growth inhibition [9] -15.2% | growth inhibition [10] -19.7% | viability increase [11] -0.61% | viability [12] 105% | viability [13] 99.1% | inhibition [14] 1.52% | RAM network inhibition [15] 6.36%
92.3%: viability [6, 16]
